Laboratory results published in PubChem BioAssay (NCI).
About 79,000 compounds went through this panel and 15% of them were active in at least one assay; those are over-represented in the sample as a whole. The source made the active and inactive calls. Rule as the data show it: active = growth inhibition above about 70%; inactive = the rest.

Test: NCI Yeast Anticancer Drug Screen. Data for the rad14 strain (AID 159);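 also: 0% = growth of vehicle-treated control cultures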
Conditions: S. cerevisiae rad14 strain growth inhibition, stronger effect = higher value
Method: Growth inhibition of yeast strains with defined genetic alterations is measured as a screen for potential anti-cancer activity. Selected strains with alterations in DNA damage repair or cell cycle control were exposed to compounds and growth inhibition was measured relative to vehicle treated controls. The strain used in this assay is rad14

SMILES | growth inhibition (at 1.2 µM) | growth inhibition (at 3.7 µM) | growth inhibition (at 11.0 µM) | growth inhibition (at 33.0 µM) | growth inhibition (at 100.0 µM)
Cc1cc(O)c2c(c1O)C(=O)C13C(=C2O)C(=O)C2C(O)C1C1C(O)C3C(=O)C3=C(O)c4c(O)cc(C)c(O)c4C(=O)C321 (stereo not given) | -6% (inactive) | 9% (inactive) | 52% (inactive) | 77% (active) | 80% (active)
O=c1[nH]cc(/C=N\Nc2ccccc2)c(=O)[nH]1 | -1% (inactive) | 1% (inactive) | 12% (inactive) | 15% (inactive) | 10% (inactive)
Cc1ccc(N=Nc2ccc(O)c(C)c2)cc1 | 4% (inactive) | -7% (inactive) | 68% (inactive) | 96% (active) | 89% (active)
O=NN(CCCl)C(=O)NCCCl | -2% (inactive) | 1% (inactive) | 3% (inactive) | 3% (inactive) | 11% (inactive)
CN(Cc1cnc2nc(N)nc(N)c2n1)c1ccc(C(=O)NC(CCC(=O)O)C(=O)O)c2ccccc12 (stereo not given) | -2% (inactive) | 11% (inactive) | 49% (inactive) | 82% (active) | 91% (active)
O=[N+]([O-])c1cc(S(=O)(=O)Nc2ccccc2)ccc1Cl | -4% (inactive) | -8% (inactive) | 2% (inactive) | 91% (active) | 98% (active)
O=NN(CCCl)C(=O)NC1CCCCC1 | 1% (inactive) | 7% (inactive) | 13% (inactive) | 15% (inactive) | 14% (inactive)
CCCCCCCCCCCCCC(=O)OC(C)CCC1CCCO1 (stereo not given) | -2% (inactive) | -6% (inactive) | 0% (inactive) | 3% (inactive) | -4% (inactive)
